From PubChem BioAssay (NCATS)
Inconclusive results are not listed. Unmarked numbers belong to inactive results. Calls of active or inactive are those of the source. The call rests on the fitted dose curve; in most records, active means well fitted activation curve with a large enough effect; inconclusive means small, poorly fitted or top-dose-only effect, or another doubt; inactive means no such curve, though single readings can be large or run the other way.
Potency means the concentration at half of the fitted maximal effect.

What follows are compounds tested against Rap guanine nucleotide exchange factor 3 (Homo sapiens) (UniProt O95398) (assay: Counterscreen qHTS for agonist of cAMP-regulated guanine nucleotide exchange factor 3 (EPAC1) (AID 1645889; further: nearly all actives have a fitted effect of over 40% in size; on activation: % of control where 0% means no effect)). Conditions: EPAC1 Rap1B-BODIPY-GDP exchange, fluorescence; series mostly up to 154 µM; activation: at the top concentration.
Description: Assay Provider (PI): Xiaodong Cheng Ph.D. The University of Texas Medical Branch, […], TX MLPCN Grant: NS066510 In multi-cellular eukaryotic organisms, the effects of cAMP are transduced by two ubiquitously-expressed intracellular cAMP receptors, the classic protein kinase A/cAMP-dependent protein kinase (PKA/cAPK) and the more recently discovered exchange protein directly activated by cAMP/cAMP-regulated guanine nucleotide exchange factor (EPAC/cAMP-GEF). Both PKA and EPAC are ubiquitously expressed in all tissues, and an increase in intracellular cAMP levels will lead to the activation of both PKA and EPAC. Therefore, careful dissections of the individual role and relative contribution of EPAC and PKA within the overall cAMP signaling in various model systems are critical for further elucidating the mechanism of cAMP signaling. To date no EPAC-specific antagonists and agonist, as well as isoform-specific agonists have been reported, and developing EPAC-specific pharmacological probes to determine the physiological functions that EPAC play in the overall cAMP-mediated signaling remains a major challenge within the research field. Furthermore, identified regulators of EPAC may lead to new mechanism-based therapeutic strategies specifically targeting the EPAC / cAMP-signaling components as EPAC has been implicated to play important roles in major human pathological conditions such as diabetes, heart disease, and cancer. This qHTS will be used to screen the Molecular Libraries Small Molecule Repository (MLSMR) as a concentration-titration series using the NCGC unique quantitative screening (qHTS) platform to find activators for EPAC1. In addition, this assay will also be used as a counterscreen for the EPAC2 qHTS. This fluorescent based assay is developed and validated for EPAC1 that measures exchange using EPAC effector Rap1 complex with BODIPY-GDP, a GDP analog with a tethered fluorophores. Activators are identified by monitoring the change in fluorescence signal as the exchanged free BODIPY-GDP has a reduced fluorescence compared to Rap1-bound BODIPY-GDP. Increase in signal (activation) is the desired outcome for the EPAC1 agonist while no activity in this assay is desired for the EPAC2 agonist counterscreen. Reference: [1] de Rooij, J., Zwartkruis, F. J., Verheijen, M. H., Cool, R. H., Nijman, S. M., Wittinghofer, A., and Bos, J.L. (1998) Nature 396, 474-477. Kawasaki, H., Springett, G. M., Mochizuki, N., Toki, S., Nakaya, M., Matsuda, M., Housman, D. E., and Graybiel, A. M. (1998) Science 282, 2275-2279.
EPAC1 Counterscreen PROTOCOL TABLE SEQUENCE No. (e.g., 1, 2, 3, etc.); […] (e.g., Cells, Incubation, Reagent, etc.); VALUE and DESCRIPTION. 1. Reagent. 3 uL. [1x] 250 nM Rap1B-BODIPY-GDP, and 50 uM GDP. 2a. Compound. 23 nL. Control 6,572 uM cAMP (working concentration). 2b, 2c. Compound. 23 nL. Control activator and inhibitor; 234 - 30,000 uM cAMP and 16.4 - 10,000 uM. 2d. Compound. 46 nL. MLSMR follow-up library; 0.64 - 10,000 uM. 3. Time. 15 sec, 1000rpm. Centrifuge. 4. Time. 5 min. Incubation at room temperature. 5. Detector. Fluorescence. (Read 1), Ex/Em = 480 nm / 540 nm. 6. Time. 30 min. Incubation at room temperature. 7. Detector. Fluorescence. (Read 2), Ex/Em = 480 nm/ 540 nm. 8. Reagent. 1uL. Dispense either [4x] 10 uM cAMP or buffer. 9. Time. 15 sec, 1000 rpm. Centrifuge. 10. Time. 5 min. Incubation at room temperature. 11. Detector. Fluorescence. (Read 3), Ex/Em = 480 nm / 540 nm. 12. Time. 30 min. Incubation at room temperature. 13. Detector. Fluorescence. (Read 4), Ex/Em = 480 nm / 540 nm. NOTES (numbers refer to Sequence numbers above; values are from representative experiments) 1. Medium-binding black solid-bottom Greiner plates (789176-F). Dispense 3 uL of [1x] 250 nM Rap1B-BODIPY-GDP, and 50 uM GDP into columns 1 to 48. 2a. Control compound cAMP (6,572 uM, column 3, rows 1 to 32) single pin-transferred for a [final] of 50 uM. 2b. […]
For `NC(=O)c1sc(=S)n2c1[nH]c(=O)c1sccc12`, the “activation” value was 18%. Compound `CCN1/C(=C/C(C)=C/c2sc3ccccc3[n+]2CC)Sc2ccccc21` has an activation of 12.5% [at 30.8 µM]. `CC[n+]1c(/C=C/C=C/N(C(C)=O)c2ccccc2)sc2cc(OC)ccc21` was tested, and the Potency was 50.1 µM (active). With `O=C(NCCC(=O)N(CCc1ccccc1)Cc1ccccc1)c1ccccc1Cl` the activation was 7.42% [at 30.8 µM]. `Cc1ccc2c(c1)c1c(c(=O)n(-c3cccc(Cl)c3)c(=O)n1C)n2C` was tested, and the “activation” value was 1.36%. For `CC(C)(C)[C@H](N)C(=O)N[C@H]1CCC2C3CC=C4C[C@@H](O)CC[C@]4(C)C3CC[C@@]21C` (stereo not given in full), the activation was 31.4% [at 30.8 µM]. For `CCN1/C(=C/c2ccc3cc(C)ccc3[n+]2CC)Sc2ccccc21`, the “activation” value was 9.79%. With `CC(Sc1nncn1C)C(=O)Nc1nnc(C(C)C)s1` (stereo not given) the “activation” value was 3.18%. With `N#Cc1c(-c2ccccc2)nc(SCc2cccc(C(F)(F)F)c2)[nH]c1=O` the “activation” value was -15.4%. In the case of `COc1ccc(C(C)=NNc2ccc([N+](=O)[O-])cc2S(=O)(=O)Nc2ccccc2C(=O)O)c(OC)c1`, the “activation” value is reported as -16.6%. `Cc1ccc(-c2nc3ccc(Br)cn3c2Cc2ccccc2C(F)(F)F)cc1` was tested, and the “activation” value was -4%. Work on `COc1cccc(CC(=O)Nc2ccc(S(=O)(=O)Nc3nccs3)cc2)c1` yielded an activation of 9.39% [at 30.8 µM]. With `CCC(=O)C1=C(c2cccc([N+](=O)[O-])c2)N(C(=O)CC)n2c(nnc2-c2ccccc2)S1` the “activation” value was 8.48%. In the case of `CCCOc1c(OC)cccc1C1CC(=O)Nc2cc(OC)c(OC)c(OC)c21` (stereo not given), the “activation” value is reported as 11.4%. In the case of `c1ccc2c(c1)oc1c(-c3ccc4nccn4c3)cccc12`, the activation is reported as 14.4% [at 30.8 µM]. For `CCCCNC(=O)NC12CC3CC(CC(C3)C1)C2`, the “activation” value was 4.75%. `COc1ccccc1Sc1nc(-c2ccccc2)ncc1OC` was tested, and the activation was 18.8% [at 30.8 µM]. With `O=C(O)COc1ccc(NC(=O)C(c2ccccc2)c2ccccc2)cc1` the “activation” value was 13%. With `Cc1ccc(C(=O)Nc2sc(C)c(C)c2C(=O)c2ccccc2)cc1` the activation was -4.34% [at 30.8 µM]. `CC(=O)C1=C(O)C(=O)N(c2cccc(Br)c2)C1c1ccc(Br)cc1` (stereo not given) was tested, and the “activation” value was 7.81%. With `Oc1ccc(NCc2ccccc2OCc2ccccc2)cc1` the activation was 20.2% [at 30.8 µM]. With `CC1(C(=O)NS(=O)(=O)c2ccc(Cl)s2)CCN1C(=O)c1ccc(C2CCCCC2)cc1` (stereo not given) the activation was -4.08% [at 30.8 µM]. Work on `CC1CC1C(=O)OCC(=O)NNC(=O)COc1ccc(Br)cc1` (stereo not given) yielded an activation of 28.1% [at 30.8 µM]. With `COc1cccc(OC)c1C(=O)Nc1ccccc1Sc1ccccc1` the “activation” value was 13.1%. For `C=CCn1c(C)cc(C(=O)Cn2ncc(Cl)c(Cl)c2=O)c1C`, the “activation” value was 18.2%. Work on `O=C(COC(=O)Cc1ccc(Cl)cc1)Nc1ccc2[nH]c(=O)[nH]c2c1` yielded an activation of -0.761% [at 30.8 µM]. For `Cc1ccc(NC(=O)COC(=O)Cn2c(C)csc2=O)c([N+](=O)[O-])c1`, the “activation” value was 8.2%. `CCCc1[nH]nc2c1C(c1cccnc1)C(C#N)=C(N)O2` (stereo not given) showed an activation of -0.109% [at 30.8 µM]. Compound `CC1=NN(c2nc(-c3ccc(Cl)cc3)cs2)C(=O)C1` has an activation of 11% [at 30.8 µM]. `C/C(=C\c1ccco1)CN1CCN(Cc2ccc(C)o2)C(CCO)C1` (stereo not given) was tested, and the “activation” value was 0.843%. In the case of `O=C(COc1ccccc1Cl)Nc1cccc(S(=O)(=O)NC2=NCCCCC2)c1`, the “activation” value is reported as 31.6%. `COc1cc(OC)nc(Oc2cc(/C=N/O)ccc2OC)n1` was tested, and the activation was 1.61% [at 30.8 µM]. `Cc1nc(N(C)Cc2ccccc2)c2c(C)c(C)sc2n1` was tested, and the activation was 11.8% [at 30.8 µM]. For `CCCc1nn2c(=O)cc(COC(=O)c3cccc(NC(=O)CCc4ccccc4)c3)nc2s1`, the “activation” value was 19.6%. `Cn1c2ccccc2c2cc(/C=N/NC(=O)c3cc(O)ccc3O)ccc21` gave an activation of 29.4% [at 30.8 µM]. In the case of `O=[N+]([O-])c1cc(-c2ccccc2)cc([N+](=O)[O-])c1O`, the “activation” value is reported as -19.1%. `COc1ccc(NC(=O)c2ccc(NC3=NC4CS(=O)(=O)CC4S3)cc2)cc1` (stereo not given) gave an activation of 0.693% [at 30.8 µM]. Compound `O=C(O)c1cc(N/N=C/c2ccncc2)ccc1Cl` has an activation of 24.2% [at 30.8 µM]. In the case of `COc1ccc(Br)cc1CNC(=O)c1ccc2nc(C(C)C)oc2c1`, the “activation” value is reported as 21.2%. With `COC(=O)c1cc2occc2n1Cc1ccc(F)cc1Cl` the “activation” value was 44.1%.
